Common to all, as to assay: NCI-60 one-dose screen, 48 h (100 = growth as untreated, 0 = no growth, -100 = all killed)
Holding throughout (settings): 10 µM unless noted

The test system of experiment [1] is NCI-H23 lung.
Experiment [2] relates to NCI-H226 lung.
In experiment [3] the test system is NCI-H322M lung.
In experiment [4] the test system is HOP-62 NSCLC.
For experiment [5], the system named is NCI-H460 lung.
Experiment [6] deals with HOP-92 NSCLC.
For experiment [7], the system named is NCI-H522 lung.
Experiment [8] relates to A549/ATCC NSCLC.
Experiment [9] has as its system 786-0 renal.
In experiment [10] the test system is COLO 205 colon.

Results on 27 compounds are retold here after PubChem BioAssay (NCI).

Each structure is given as a SMILES string. Compounds without any hit were thinned out: in the full panel of roughly 83,000, 20% have a hit.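 Cell lines were cultured in 96-well plates, exposed to a single compound concentration, and assessed for percent growth 48 hours later.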 Values without a mark were called inactive. Activity calls are given as the source filed them. Rule for the calls: active = growth percent below 10; inactive = the rest.

On to `C=C1C(=O)O[C@H]2[C@H]1CC/C(CNC(=O)c1c[nH]c3ccc(F)cc13)=C\CC[C@@]1(C)O[C@@H]21`, for which the growth is 14.2% in experiment [1]; 25.9% in experiment [2]; 82.9% in experiment [3]; 70.6% in [4]; 85.7% in experiment [5]; -42.3% (active) in [6]. For the same compound, the growth is -73.9% (active) in [7], 46.6% in experiment [8] and -59.5% (active) in experiment [9].
`CN1CCN(C(=O)[C@@]2(C)CC[C@]3(C)CC[C@]4(C)C(=CC[C@@H]5[C@@]6(C)CCC(=O)NC(C)(C)[C@@H]6CC[C@]54C)[C@@H]3C2)CC1`: the growth in [1] was 61.8%; in experiment [2] it was 68.3%; in experiment [3], 70.7%; in experiment [4] it was 62.8%; in experiment [5], 31.8%; in experiment [6], 15.9%. The growth in [7] is 74.8%; in experiment [8], 51.9%; in experiment [9], 47.9%.
As to `Cc1ccc(-c2csc(NC(=O)c3ccccc3CN3C(=O)c4ccccc4C3=O)n2)cc1`, the growth is 93.3% in experiment [1]; 92% in experiment [2]; 95.1% in experiment [3]; 99.1% in experiment [4]; 109% in experiment [5]; 89.6% in experiment [6]. The values for the growth in experiment [7], in experiment [8] and in [9] were 82.1%, 86.4% and 95.8%, respectively.
With `O=S(=O)(Oc1ccc(Br)cc1)c1ccc(Cl)cc1`, the growth in experiment [1] is 89.4%; in experiment [2] it was 100%; in experiment [3], 97.3%; in experiment [4], 105%; in experiment [5], 110%; in experiment [6] it was 102%. Also, the growth in experiment [7] is 97.4%; in experiment [8] it was 101%; in experiment [9], 89.2%.
As for `COc1cc(-c2nc3c(ncc4ccc(=O)n(-c5ccccc5)c43)s2)cc(OC)c1OC`, the growth was 80.5% in [1]; 63.3% in experiment [2]; 73.6% in experiment [3]; 88.6% in experiment [4]; 84.3% in [5]; 19.1% in experiment [6]. Besides, the growth was 64.8% in experiment [7], 86.3% in experiment [8] and 46.7% in experiment [9].
Consider `Nc1nc(N)c2c(n1)NC(c1ccc(Cl)cc1)C1CCc3ccccc3C1=N2` (stereo unspecified), for which the growth in experiment [1] was 47.2%; in [2], 60.2%; in [3] it was 71.7%; in experiment [4], 84.2%; in experiment [5], 22.7%; in experiment [6], 94.3%. For the same compound, the growth in experiment [7] is 76.7%; in experiment [8], 64%; in [9], 64.4%; in experiment [10], 51.6%.
Turning to `CNC(=O)c1ccccc1Nc1nc(Nc2cc(OC)c(OC)c(OC)c2)ncc1Br`, the growth was -45.2% (active) in experiment [1]; 10.1% in experiment [2]; -23.2% (active) in experiment [3]; -32.8% (active) in experiment [4]; -36.9% (active) in [5]; 53.6% in experiment [6]. In addition, the growth in experiment [7] was -49.8% (active); in [8] it was -10.4% (active); in experiment [9], -18.1% (active).
`CNC(=O)c1cc(Oc2ccc3c(c2)sc2nc(-c4ccc(OC)cc4)cn23)ccn1`: the growth was 41.2% in experiment [1]; 61.6% in [2]; 56.7% in [3]; 19.4% in experiment [4]; 6.83% (active) in experiment [5]; 35% in experiment [6]. Besides, the growth in experiment [7] is 38.1%; in [8], 15.9%; in experiment [9], 29.3%.
Take `CCN(CC)CCCOc1ccc2ncnc(Nc3ccc(Oc4cccc(C(F)(F)F)c4)c(Cl)c3)c2c1`: the growth in experiment [1] is 15.4%; in [2], 73.1%; in experiment [3], 16%; in experiment [4], 13.6%; in [5], -87.7% (active); in experiment [6], 27.3%. Besides, the growth is -2.46% (active) in experiment [7], 5.61% (active) in experiment [8] and -83.9% (active) in experiment [9].
For the compound `COc1ccc(C(=S)N2CCN(c3ccc(Cl)cc3)CC2)cc1`, the growth was 101% in experiment [1]; 96% in experiment [2]; 89.3% in experiment [3]; 97.8% in experiment [4]; 105% in [5]; 89.9% in experiment [6]. For the same compound, the growth in [7] is 75.6%; in experiment [8], 84%; in [9], 92.5%.
Regarding `CCCCCCCCCCCCCOC(=O)c1c(C)[nH]c(/C=C2\N=C(c3ccc[nH]3)C=C2OC)c1C`, the growth in experiment [1] was 31.4%; in [2] it was -38.1% (active); in [3], 32.7%; in [4] it was 30.1%; in experiment [5], 16.1%; in experiment [6] it was -6.46% (active). Moreover, the growth was 5.93% (active) in [7], -4.51% (active) in experiment [8], 22.3% in [9] and 7.58% (active) in experiment [10].
As to `COc1ccc(Cn2cc(C(=O)N=Nc3c(O)[nH]c4c(C)cccc34)nn2)cc1`, the growth in experiment [1] was 89.1%; in experiment [2] it was 75.1%; in [3], 89.6%; in [4] it was 106%; in [5], 73.1%; in experiment [6], 51.3%. The growth in experiment [7] is 77.5%; in experiment [8], 85.3%; in [9] it was 43.5%; in experiment [10], 108%.
On to `O=S(=O)(NCCCNc1nccc(-c2c(-c3cccc(F)c3)nc3occn23)n1)c1ccc(F)cc1`, for which the growth in [1] is 84.4%; in [2], 39.6%; in [3], 73.2%; in [4] it was 63.7%; in experiment [5], 52.7%; in experiment [6], 61.4%. Further, the growth in experiment [7] was 38.7%; in [8] it was 31.1%; in experiment [9], 66%; in [10] it was 17.7%.
As for `Nc1nc(NC(=O)Nc2ccc(C(=O)O)cc2)nn1-c1ccc(S(N)(=O)=O)cc1`, the growth in [1] is 97.9%; in [2] it was 92.1%; in [3], 90.4%; in [4], 93.6%; in experiment [5] it was 95.6%; in experiment [6], 78.3%. In addition, the growth in [7] was 97.7%; in experiment [8], 82.8%; in experiment [9] it was 97.8%; in [10] it was 111%.
With `Nc1c(C(=O)Nc2cccc(Cl)c2)sc2nc3c(cc12)CCCC3`, the growth was 103% in [1]; 83.6% in experiment [2]; 108% in experiment [3]; 91.8% in experiment [4]; 100% in experiment [5]; 82.7% in experiment [6]. The growth in experiment [7] is 80.3%; in [8], 81.7%; in [9], 89%; in experiment [10], 92.2%.
Turning to `O=C1Nc2ccccc2/C1=C\c1c[nH]c2ccc(Br)cc12`, the growth in [1] was 77.4%; in [2] it was 34.9%; in [3], 64.2%; in experiment [4], 56.5%; in experiment [5] it was 80.8%; in [6] it was 64.6%. In addition, the growth in experiment [7] is 35.8%; in experiment [8] it was 73.5%; in [9], 109%; in experiment [10], 57.5%.
Regarding `CC1=CC(c2ccco2)=C2C(N)=NNC2N1` (stereo unspecified), the growth in [1] is 97.6%; in experiment [2], 95.7%; in [3], 92.6%; in experiment [4], 88.8%; in experiment [5] it was 100%; in experiment [6], 77.8%. The growth in experiment [7] was 95.2%; in [8], 101%; in experiment [9], 97.6%; in [10], 116%.
Turning to `COc1ccc(-c2ccc(-c3ccc(C(=N)N)nc3)s2)cc1Cl`, the growth in experiment [1] was 41.2%; in [2], 77.7%; in experiment [3] it was 15.7%; in experiment [4], -30.8% (active); in experiment [5] it was -80.3% (active); in experiment [6], 84.4%. Further, the growth in experiment [7] is -47.3% (active); in experiment [8], -32.3% (active); in experiment [9] it was -89.7% (active); in [10], -56% (active).
As for `NC(=O)c1cnc(Nc2cccc(N)c2)nc1NCCCNC(=O)C1CCC1`, the growth in experiment [1] is 79.8%; in experiment [2], 69.1%; in experiment [3], 86.6%; in experiment [4], 46.6%; in experiment [5], 69.8%; in [6], 123%. Moreover, the growth in experiment [7] is 64.5%; in experiment [8], 87.7%; in [9], 76.8%; in experiment [10], 28.2%.
Regarding `Cc1nnc(-c2ccc3c(c2)nc(/C=C/c2ccccc2)n3C2CCCCC2)o1`, the growth in [1] is 88.3%; in experiment [2], 104%; in [3], 85.9%; in [4], 83%; in experiment [5], 82.4%; in [6], 79.7%. Also, the growth in [7] is 68.6%; in experiment [8], 52.5%; in experiment [9], 92.2%; in experiment [10] it was 79.7%.
Take `CCN1CCN(CC(=O)Nc2ccc(-c3cn4c(n3)sc3cc(Oc5ccnc(C(=O)NC)c5)ccc34)cc2)CC1`: the growth is 97.1% in experiment [1]; 105% in experiment [2]; 75.9% in [3]; 66.1% in experiment [4]; 48.7% in experiment [5]; 54.6% in experiment [6]. The growth in [7] was 83.7%; in experiment [8] it was 78.2%; in [9] it was 75.3%; in experiment [10], 51.8%.
In the case of `Nc1nc(N)c(N=Nc2ccccc2)c(-c2ccccc2)n1`, the growth in experiment [1] was 65.4%; in [2] it was 55.4%; in [3], 70.1%; in experiment [4], 46.9%; in experiment [5], 48.7%; in experiment [6] it was 38.8%. Further, the growth in experiment [7] is 49.2%; in experiment [8] it was 63.8%; in experiment [9], 60.7%; in experiment [10], 65.8%.
Turning to `CN1CCN(C(=S)SCCCCOc2cc(=O)oc3ccccc23)CC1`, the growth in [1] is 80.9%; in experiment [2], 67.1%; in experiment [3] it was 102%; in [4] it was 79.6%; in experiment [5], 93.5%; in [6], 67.5%. In addition, the growth in [7] is 63.6%; in experiment [8], 84.5%; in [9], 96.9%; in [10], 86.4%.
In the case of `CC(=O)O[C@H]1C[C@@H]2C(C)(C)C(=O)CC[C@@]2(C)c2ccc(C(C)C)cc21`, the growth in [1] is 102%; in experiment [2] it was 101%; in [3] it was 109%; in experiment [4], 109%; in experiment [5], 107%; in experiment [6], 96.5%. Besides, the growth in experiment [7] is 98.3%; in experiment [8] it was 107%; in [9] it was 93.9%; in [10] it was 115%.
With `CC1=C(CCC(C)NCc2ccc(OCCCN3CCCCC3)cc2)C(C)(C)CCC1` (stereo unspecified), the growth was -42.9% (active) in experiment [1]; -32.7% (active) in experiment [2]; -40.5% (active) in experiment [3]; -67.6% (active) in experiment [4]; -77% (active) in experiment [5]; -83% (active) in experiment [6]. Besides, the growth in experiment [7] was -79.4% (active); in [8], -64.2% (active); in [9], -85.6% (active); in experiment [10], -70.9% (active).
For `COC(=O)CC[C@@H]1O[C@@H](c2ccc(F)cc2)[C@@H](O)[C@H]1O`, the growth in experiment [1] was 103%; in experiment [2] it was 101%; in experiment [3] it was 106%; in [4], 104%; in experiment [5], 109%; in [6], 93.9%. Further, the growth in experiment [7] was 99.7%; in experiment [8] it was 112%; in [9], 105%; in experiment [10], 110%.
On to `Cc1ccccc1Nc1cc(O)c2c(=O)cc(-c3ccccc3)oc2c1`, for which the growth in experiment [1] was 45.5%; in experiment [2], 57.8%; in experiment [3] it was 70.5%; in experiment [4] it was 49.4%; in experiment [5], 8.06% (active); in experiment [6], 86.7%. In addition, the growth in [7] was 36%; in [8], 35.2%; in experiment [9], 43.5%; in experiment [10] it was 61.8%.
